Consider five molecules from PubChem BioAssay (NCATS).

A short description of test [1]: AP1 Signaling Pathway (AID 357; active = well fitted curve in either direction with a large enough effect, not every such curve was filed as active; also: % is scaled to controls: 0 for no effect and ±100 for the full control effect). Particulars: ME-180 AP-1-bla reporter, EGF-induced, beta-lactamase ratio, 5 h; at 7.69 µM (top of the series) unless noted. The essentials: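 AP-1-bla ME-180 cells with beta-lactamase reporter under AP-1 response element, stimulated with EC50 EGF; compounds titrated, 5 hours at 37 degrees Celsius. CCF4 read at 460/530 nm ratio; positive and negative modulators judged by AC50.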

For test [2], the target named is Cytochrome P450 1A2 (Homo sapiens) (UniProt P05177). Kind of test: p450-cyp1a2 (AID 410; calls by dose curve; also: potency is read from the fitted curve at half-maximal effect;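 as to activity change, negative = inhibition: -100% = full effect of reference inhibitor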). In outline: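 20nM CYP1A2 with 100uM Luciferin-ME (at Km) in 100mM KPO4; compound preincubated 10 min, NADPH regeneration added, 60 min at room temperature. Luciferin quantified by luminescence after detection reagent; normalized to 57 uM furafylline.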
The nature of test [3]: NFAT Signaling Pathway (AID 444; active = well fitted curve in either direction with a large enough effect, not every such curve was filed as active;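 also: carbachol stimulus at about its EC50 of 1 µM final; % is scaled to controls: 0 for no effect and ±100 for the full control effect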). Particulars: Jurkat NFAT-bla M1, carbachol, beta-lactamase ratio, 5 h; at 7.69 µM (top of the series) unless noted. In outline: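 Read-out: CCF4 FRET ratio (460 nm/530 nm) after 1 h RT dye loading, used for %activity and AC50 from titration series. Cells: Jurkat NFAT-β-lactamase/M1 line, treated with compound plus 1 uM carbachol for 5 h, 37 °C.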

Test [4] in a line: Stat Signaling Pathway (AID 446; active = well fitted curve in either direction with a large enough effect, not every such curve was filed as active;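 also: ME-180 cervical cancer cells given 40 pM IL-6 alongside compound; SIE-controlled beta-lactamase reporter measured as 460/530 nm FRET emission ratio; % is scaled to controls: 0 for no effect and ±100 for the full control effect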). Particulars: ME-180 SIE beta-lactamase reporter, IL-6 stimulated, 5 h; at 7.69 µM (top of the series) unless noted. In outline: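 Reporter line: ME-180 cervical carcinoma, SIE-beta-lactamase. Treatment: compound with 40 pM IL-6, 5 hrs, 37 C, in low-serum OPTI-MEM with 10 mM HEPES pH 7.3. Detection: 460/530 nm fluorescence.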
Test [5] has as its target Glucocorticoid receptor (Homo sapiens) (UniProt P04150). Put plainly: GR-GFP Redistribution (AID 450;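 active = compounds whose dose series gives a full or clear partial fitted curve of increased nuclear translocation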; also: potency is read from the fitted curve at half-maximal effect). The conditions noted are these: U2OS GR-GFP nuclear translocation, laser cytometry, 2 h.
Test [6] shares this target. Kind of test: GR-EFC Redistribution (AID 451; calls by dose curve; also: potency is read from the fitted curve at half-maximal effect). The conditions noted are these: CHO-K1 GR-EFC translocation, beta-gal luminescence, 2 h. The essentials:
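Translocation of GR-ED fusion to nuclear EA restores b-gal, read by luminescence after 1 h room-temperature detection. Engineered CHO-K1 biosensor cells, 1,000/well, exposed 2 h at 37 C to titrations up to 46 uM final.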

The target of test [7] is Mitogen-activated protein kinase 10 (Mus musculus) (UniProt Q61831). Kind of test: JNK3 AlphaScreen Assay (AID 530; active = well fitted curve in either direction with a large enough effect, not every such curve was filed as active;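 also: kinase came from lysate of stimulated human HepG2 cells; signal reports phosphorylation of biotinylated GST-cJun 1-79 at Ser73 with 10 µM ATP; % is scaled to controls: 0 for no effect and ±100 for the full control effect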). In outline:
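Compound titrations were preincubated 15 minutes at room temperature with substrate, antibody and pre-activated JNK3-containing HepG2 lysate. Reactions were started with 10 uM ATP and stopped with EDTA-containing bead buffer for AlphaScreen detection.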
On the technique in general: Bead proximity is the source of the signal in Alpha formats.

For test [8], the target named is 3',5'-cyclic-AMP phosphodiesterase 4B (Homo sapiens) (UniProt Q07343). Kind of test: qHTS Assay for Inhibitors of PDE-IV (AID 607; active = well fitted activation curve with a large enough effect in the main read-out, with a control signal flat, not every such curve was filed as active; also: % of control where 0% means no effect). In outline:
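Cell-based read-out of cAMP via a modified cyclic nucleotide-gated channel and membrane potential dye (535/590 nm) in HEK293 cells expressing PDE4 endogenously. Compounds tested up to 22.9 uM final; 100 uM RO 20-1724 reference.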
In general terms: qHTS replaces the single test concentration by a dilution series.

Test [9] has as its target Guanine nucleotide-binding protein G(i) subunit alpha-1 (Homo sapiens) (UniProt P63096). Kind of test: qHTS Assay for Inhibitors of RGS12 GoLoco Motif Activity (Green Fluorophore) (AID 879).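 Also: 0% = labeled peptide with Gαi1 and full inhibition = labeled peptide alone without protein; negative values mean loss of peptide binding seen as reduced polarization.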 The essentials:
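Fluorescence polarization assay: 50 nM Gαi1 with 10 nM FITC-labeled RGS12 GoLoco peptide in 10 mM Tris pH 7.5, 150 mM NaCl, 0.1 mM GDP, 0.05% NP40, 10 min at room temperature with compound.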

Test [10] deals with Muscarinic acetylcholine receptor M1 (Rattus norvegicus) (UniProt P08482). Kind of test: qHTS Assay for Antagonists of Acetylcholine Muscarinic M1 Receptor: Measurement of IP-One Response (AID 944). Also: nearly all actives have a fitted effect of over 75% in size. The essentials:
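CHO cells stably expressing rat M1, pretreated 10 min with compound, then stimulated 30 min with carbachol at EC80 (200 nM) in LiCl-containing buffer pH 7.4; IP1 accumulation read by HTRF competition (665/620 nm).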

Test [11] deals with Pyruvate kinase (Leishmania mexicana) (UniProt Q27686). Kind of test: qHTS Validation Assay for Inhibitors of Leishmania Mexicana Pyruvate Kinase (AID 945).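 Also: 0% = DMSO only neutral control wells.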 In outline:
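Eight-point qHTS titrations; enzyme 0.2 nM LmPYK (E451W mutant); substrates 0.5 mM PEP, 0.1 mM ADP; 7 mM MgCl2; 1 h room temperature; PKLight luminescence normalized to neutral control.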

Test [12] concerns the target Pyruvate kinase PKM (Homo sapiens) (UniProt P14618). Put plainly: qHTS Assay for Activators of Human Muscle Pyruvate Kinase (AID 954; active = well fitted curve in the direction sought with a large enough effect, not every such curve was filed as active;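 also: 0% = uninhibited enzyme and -100% = no enzyme or full thiadiazolimine inhibition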). In outline: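 Human PKM2 activity is measured as ATP generation, detected by luciferase-coupled luminescence. The enzyme (0.1 nM) acts on 0.5 mM PEP and 0.1 mM ADP for 1 h at ambient temperature; data are normalized to uninhibited and full-inhibition wells.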

Test [13] addresses Alpha-galactosidase (Coffea arabica) (UniProt Q42656). Kind of test: Counterscreen for Glucocerebrosidase Inhibitors: qHTS Assay for Coffee Bean alpha-Galactosidase at pH 4.5 (AID 957).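 Also: plate controls were enzyme alone for no effect and no enzyme for full effect.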 In outline:
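Coffee bean enzyme (2 nM) with 80 uM 4-methylumbelliferyl alpha-D-galactopyranoside in 50 mM citric acid, 0.005% Tween-20, pH 4.5, 20 min at room temperature; compounds 0.7 nM–77 uM. Stopped at pH 10, fluorescence 365/440 nm; AC50 from Hill fits.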

In test [14] the target is Alpha-galactosidase A (Homo sapiens) (UniProt P06280). Put plainly: Counterscreen for Glucocerebrosidase Inhibitors: qHTS Assay for Human alpha-Galactosidase at pH 4.5 (AID 992). Also: 0% is about no effect. The essentials: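 Quantitative HTS: compounds tested from 0.7 nM up to 77 uM against 2 nM enzyme with 80 uM 4-MU alpha-D-galactopyranoside. The 20 min room-temperature reaction is stopped with 1M NaOH/1M glycine, pH 10.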
For orientation: Counterscreens check selectivity or assay interference.

The target in test [15] is alpha-glucosidase (Oryza sativa, rice) (UniProt Q653V4). Kind of test: Counterscreen for Glucocerebrosidase Inhibitors: qHTS Assay for Rice alpha-Glucosidase at pH 5.0 (AID 997).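 Also: 0% = full activity with enzyme and -100% = basal without enzyme.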 The essentials:
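Rice alpha-glucosidase (4 nM final) with 400 uM 4-methylumbelliferyl-alpha-D-glucopyranoside in citrate buffer pH 5.0, 20 min at room temperature, stopped at pH 10; fluorescence 365/440 nm, compounds 0.7 nM–77 uM, AC50 from Hill fits.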

The target of test [16] is Alpha-galactosidase (Coffea arabica) (UniProt Q42656). Put plainly: Counterscreen for Glucocerebrosidase Inhibitors: qHTS Assay for Coffee Bean alpha-Galactosidase at pH 5.9 (AID 998).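 Also: plate controls were uninhibited enzyme for no effect and no-enzyme basal signal for full effect.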 In outline:
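Compounds were titrated from 0.7 nM to 77 uM against green coffee bean alpha-galactosidase (2 nM) using 80 uM fluorogenic 4-methylumbelliferyl substrate. After 20 min at room temperature, reactions were stopped at pH 10 and read by fluorescence.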

The target of test [17] is Cytochrome P450 3A4 (Homo sapiens) (UniProt P08684). Kind of test: qHTS Assay for Activators of Cytochrome P450 3A4 (AID 885). Also: nearly all actives have a fitted effect of over 65% in size. The essentials: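 Signal was normalized against complete inhibition by 57 uM ketoconazole. The reaction used 20nM CYP3A4 with 25uM Luciferin-PPXE, 10-min compound preincubation and a 60-min NADPH-supported step at RT.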
The nature of test [18]: qHTS Assay for Identification of Small Molecule Agonists for Thrombopoietin (TPO) Signaling Pathway (AID 917). Also: % is scaled to controls: 0 for no effect and ±100 for the full control effect. The essentials:
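Luminescence from a Glycoprotein IIb promoter–driven luciferase reporter served as read-out in murine Ba/F3 cells carrying the human TPO receptor. Cells, deprived of IL-3 overnight, received compounds with 26 pM TPO and were incubated 24 hrs at 37 C.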

Test [19] addresses Cytochrome P450 2C19 (Homo sapiens) (UniProt P33261). Put plainly: qHTS Assay for Inhibitors and Substrates of Cytochrome P450 2C19 (AID 899). Also: % is scaled to controls: 0 for no effect and ±100 for the full control effect; nearly all actives have a fitted effect of over 60% in size. In outline: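 Luminescence readout of luciferin formed from 10uM Luciferin-H EGE (KM level) by 5 nM CYP2C19 in 50mM KPO4. 60 min NADPH-driven reaction at 37C after 10 min compound preincubation; data scaled to 57uM ketoconazole inhibition.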

A number with no mark means an inactive call. Results filed as inconclusive are left out. The source made the active and inactive calls. Unless noted, calls follow the shape of the dose curve; as a rule, active = well fitted curve in the direction sought with a large enough effect; inconclusive = small, poorly fitted or top-dose-only effect, or another doubt; inactive = no such curve, though single readings can be large; an effect the other way counts as inactive or inconclusive.

Sequence of Pyruvate kinase (Leishmania mexicana) (Q27686 2-499 E452W): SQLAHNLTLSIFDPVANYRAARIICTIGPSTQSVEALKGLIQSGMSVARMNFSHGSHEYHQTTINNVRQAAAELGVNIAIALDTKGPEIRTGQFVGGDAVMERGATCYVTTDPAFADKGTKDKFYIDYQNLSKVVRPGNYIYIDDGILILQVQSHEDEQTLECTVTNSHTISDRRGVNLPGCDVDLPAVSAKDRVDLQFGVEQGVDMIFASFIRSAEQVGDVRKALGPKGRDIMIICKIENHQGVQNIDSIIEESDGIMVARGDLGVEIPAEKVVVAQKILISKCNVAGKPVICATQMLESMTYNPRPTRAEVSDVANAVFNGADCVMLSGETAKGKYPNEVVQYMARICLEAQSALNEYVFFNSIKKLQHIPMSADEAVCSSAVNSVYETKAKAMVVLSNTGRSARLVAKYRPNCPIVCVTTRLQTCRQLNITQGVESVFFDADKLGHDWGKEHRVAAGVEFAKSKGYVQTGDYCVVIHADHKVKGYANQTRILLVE
Sequence of Pyruvate kinase PKM (Homo sapiens) (P14618 whole entry, looked up): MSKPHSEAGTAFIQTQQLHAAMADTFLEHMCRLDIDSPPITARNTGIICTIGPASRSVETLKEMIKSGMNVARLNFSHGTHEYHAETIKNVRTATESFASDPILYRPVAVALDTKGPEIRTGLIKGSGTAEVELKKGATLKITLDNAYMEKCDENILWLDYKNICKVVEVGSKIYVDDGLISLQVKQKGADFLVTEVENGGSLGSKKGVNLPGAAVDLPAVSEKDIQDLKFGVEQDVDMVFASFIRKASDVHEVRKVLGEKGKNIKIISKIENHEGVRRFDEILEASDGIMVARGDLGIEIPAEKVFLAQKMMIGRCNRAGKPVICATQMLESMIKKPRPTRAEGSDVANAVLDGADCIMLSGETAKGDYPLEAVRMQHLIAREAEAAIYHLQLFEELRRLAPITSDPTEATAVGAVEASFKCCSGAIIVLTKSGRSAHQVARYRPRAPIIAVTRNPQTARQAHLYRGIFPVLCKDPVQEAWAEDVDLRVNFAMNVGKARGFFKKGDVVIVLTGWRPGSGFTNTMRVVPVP
Sequence of Cytochrome P450 3A4 (Homo sapiens) (P08684 whole entry, looked up): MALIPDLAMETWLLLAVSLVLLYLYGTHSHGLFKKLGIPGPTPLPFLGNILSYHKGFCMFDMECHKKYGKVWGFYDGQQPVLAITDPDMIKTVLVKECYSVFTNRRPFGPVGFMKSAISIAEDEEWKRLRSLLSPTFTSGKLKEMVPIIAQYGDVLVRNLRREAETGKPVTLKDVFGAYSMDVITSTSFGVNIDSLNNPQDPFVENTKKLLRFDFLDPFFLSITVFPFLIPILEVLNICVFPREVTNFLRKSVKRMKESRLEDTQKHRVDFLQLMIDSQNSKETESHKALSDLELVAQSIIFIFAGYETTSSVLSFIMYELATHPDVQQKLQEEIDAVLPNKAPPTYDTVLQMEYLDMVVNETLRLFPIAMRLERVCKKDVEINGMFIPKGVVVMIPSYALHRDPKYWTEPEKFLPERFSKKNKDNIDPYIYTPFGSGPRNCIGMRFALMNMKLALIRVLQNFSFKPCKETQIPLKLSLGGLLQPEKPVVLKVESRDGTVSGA
Sequence of 3',5'-cyclic-AMP phosphodiesterase 4B (Homo sapiens) (Q07343 whole entry, looked up): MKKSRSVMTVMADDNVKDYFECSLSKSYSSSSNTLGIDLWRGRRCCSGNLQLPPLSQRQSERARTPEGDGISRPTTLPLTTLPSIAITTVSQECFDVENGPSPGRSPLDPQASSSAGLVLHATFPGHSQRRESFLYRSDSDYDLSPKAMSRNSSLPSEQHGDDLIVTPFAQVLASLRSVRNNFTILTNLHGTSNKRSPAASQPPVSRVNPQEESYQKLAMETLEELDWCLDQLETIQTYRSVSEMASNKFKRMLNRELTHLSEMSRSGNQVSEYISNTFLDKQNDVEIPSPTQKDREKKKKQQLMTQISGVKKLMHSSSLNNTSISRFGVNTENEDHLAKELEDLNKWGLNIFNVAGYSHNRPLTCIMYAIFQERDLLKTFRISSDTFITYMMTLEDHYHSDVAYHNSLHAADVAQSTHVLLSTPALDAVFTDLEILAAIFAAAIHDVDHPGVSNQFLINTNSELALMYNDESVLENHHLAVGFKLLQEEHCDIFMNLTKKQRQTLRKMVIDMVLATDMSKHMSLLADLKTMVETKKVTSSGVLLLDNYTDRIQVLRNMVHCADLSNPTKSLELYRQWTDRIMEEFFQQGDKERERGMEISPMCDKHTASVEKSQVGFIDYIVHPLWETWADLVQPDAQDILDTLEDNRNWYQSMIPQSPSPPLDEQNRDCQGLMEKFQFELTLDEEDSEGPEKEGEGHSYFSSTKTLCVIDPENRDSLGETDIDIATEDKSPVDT
Sequence of Guanine nucleotide-binding protein G(i) subunit alpha-1 (Homo sapiens) (P63096 whole entry, looked up): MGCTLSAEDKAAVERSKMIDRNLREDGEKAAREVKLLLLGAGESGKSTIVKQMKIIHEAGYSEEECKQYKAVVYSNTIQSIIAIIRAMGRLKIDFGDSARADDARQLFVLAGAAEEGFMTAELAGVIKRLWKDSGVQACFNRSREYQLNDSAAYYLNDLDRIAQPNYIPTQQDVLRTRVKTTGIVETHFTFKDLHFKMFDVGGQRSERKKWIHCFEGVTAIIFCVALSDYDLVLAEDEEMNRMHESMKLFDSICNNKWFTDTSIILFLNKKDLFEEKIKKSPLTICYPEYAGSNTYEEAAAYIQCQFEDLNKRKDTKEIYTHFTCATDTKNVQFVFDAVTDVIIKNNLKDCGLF
Sequence of Muscarinic acetylcholine receptor M1 (Rattus norvegicus) (P08482 whole entry, looked up): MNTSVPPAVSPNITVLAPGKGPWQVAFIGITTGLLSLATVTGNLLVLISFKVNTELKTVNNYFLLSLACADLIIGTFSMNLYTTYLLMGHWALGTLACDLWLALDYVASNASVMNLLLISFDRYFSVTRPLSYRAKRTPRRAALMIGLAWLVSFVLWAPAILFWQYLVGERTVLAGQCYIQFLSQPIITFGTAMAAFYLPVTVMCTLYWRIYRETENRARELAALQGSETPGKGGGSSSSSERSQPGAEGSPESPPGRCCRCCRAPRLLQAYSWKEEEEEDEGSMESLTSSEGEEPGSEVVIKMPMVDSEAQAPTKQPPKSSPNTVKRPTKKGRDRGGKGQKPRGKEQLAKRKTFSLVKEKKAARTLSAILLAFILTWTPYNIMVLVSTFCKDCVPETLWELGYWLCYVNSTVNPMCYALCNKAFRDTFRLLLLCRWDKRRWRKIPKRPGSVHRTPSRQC
Sequence of Cytochrome P450 1A2 (Homo sapiens) (P05177 whole entry, looked up): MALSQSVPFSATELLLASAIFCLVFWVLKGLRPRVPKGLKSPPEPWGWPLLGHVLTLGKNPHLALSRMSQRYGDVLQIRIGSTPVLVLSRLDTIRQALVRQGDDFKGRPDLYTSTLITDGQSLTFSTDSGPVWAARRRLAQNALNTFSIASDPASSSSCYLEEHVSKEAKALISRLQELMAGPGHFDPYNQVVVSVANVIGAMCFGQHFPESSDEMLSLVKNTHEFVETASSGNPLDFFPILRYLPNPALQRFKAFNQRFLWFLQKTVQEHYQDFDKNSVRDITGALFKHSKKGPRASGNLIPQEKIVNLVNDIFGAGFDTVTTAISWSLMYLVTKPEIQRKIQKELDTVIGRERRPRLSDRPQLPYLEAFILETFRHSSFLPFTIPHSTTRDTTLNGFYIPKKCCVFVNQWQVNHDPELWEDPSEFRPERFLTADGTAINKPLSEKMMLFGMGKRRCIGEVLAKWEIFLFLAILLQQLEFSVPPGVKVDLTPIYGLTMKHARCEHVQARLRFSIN
Sequence of Alpha-galactosidase (Coffea arabica) (Q42656 whole entry, looked up): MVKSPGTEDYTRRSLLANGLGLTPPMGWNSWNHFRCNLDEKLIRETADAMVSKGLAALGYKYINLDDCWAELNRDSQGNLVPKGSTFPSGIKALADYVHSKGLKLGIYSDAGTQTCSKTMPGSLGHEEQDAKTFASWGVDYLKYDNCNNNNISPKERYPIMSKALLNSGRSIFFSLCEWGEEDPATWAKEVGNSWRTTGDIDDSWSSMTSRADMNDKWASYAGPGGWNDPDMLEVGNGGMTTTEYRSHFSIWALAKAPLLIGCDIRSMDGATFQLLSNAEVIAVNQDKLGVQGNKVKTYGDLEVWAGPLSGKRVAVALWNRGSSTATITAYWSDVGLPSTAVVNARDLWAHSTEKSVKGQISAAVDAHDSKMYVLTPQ
Sequence of Alpha-galactosidase A (Homo sapiens) (P06280 whole entry, looked up): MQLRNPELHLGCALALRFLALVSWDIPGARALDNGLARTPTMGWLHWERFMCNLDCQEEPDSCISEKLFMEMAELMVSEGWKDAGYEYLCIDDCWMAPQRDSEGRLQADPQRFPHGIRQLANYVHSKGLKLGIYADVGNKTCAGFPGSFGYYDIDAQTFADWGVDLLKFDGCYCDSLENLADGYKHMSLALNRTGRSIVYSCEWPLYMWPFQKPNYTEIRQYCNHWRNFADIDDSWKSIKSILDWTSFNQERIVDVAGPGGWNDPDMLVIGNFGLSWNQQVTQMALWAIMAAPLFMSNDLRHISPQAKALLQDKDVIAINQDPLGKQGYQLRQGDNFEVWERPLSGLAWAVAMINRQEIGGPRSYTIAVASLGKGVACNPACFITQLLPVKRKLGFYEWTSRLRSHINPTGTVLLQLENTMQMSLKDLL
Sequence of Cytochrome P450 2C19 (Homo sapiens) (P33261 whole entry, looked up): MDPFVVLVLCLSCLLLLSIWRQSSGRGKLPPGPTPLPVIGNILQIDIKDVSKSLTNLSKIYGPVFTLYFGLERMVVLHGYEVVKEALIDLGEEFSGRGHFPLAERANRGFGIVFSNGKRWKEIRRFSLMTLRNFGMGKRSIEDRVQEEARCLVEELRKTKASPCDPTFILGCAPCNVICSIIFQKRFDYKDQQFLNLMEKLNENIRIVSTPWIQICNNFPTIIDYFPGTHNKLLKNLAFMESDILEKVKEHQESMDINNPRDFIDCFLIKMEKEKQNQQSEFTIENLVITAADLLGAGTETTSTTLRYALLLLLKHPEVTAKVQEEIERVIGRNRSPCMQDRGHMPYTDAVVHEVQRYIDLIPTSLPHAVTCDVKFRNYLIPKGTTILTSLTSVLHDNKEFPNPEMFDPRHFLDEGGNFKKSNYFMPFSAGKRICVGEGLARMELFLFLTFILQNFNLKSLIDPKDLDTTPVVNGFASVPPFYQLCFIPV

With `O=C(O)[C@H]1[C@H](C(=O)O)[C@H]2CC[C@@H]1O2`, the values for the activity change, negative = inhibition in [1] and in test [3] were -9.16% [at 38 µM] and -8.52% [at 38 µM], respectively. The Potency result in test [2], in [7] and in test [10] was “inactive” each time. The activity, negative = inhibition in test [4] was -14.7% [at 38 µM]. Besides, the Potency in [5] and in test [6] was over 46 µM throughout. Besides, the result in test [8], in test [9], in test [11], in [12], in [13] and in test [14] was inactive. The molecule was called inactive in test [15] and in [16].
Turning to `COc1ccc2c3c1O[C@@H]1C(=O)CC[C@@]4(O)[C@@H](C2)N(CC2CC2)CC[C@]314`, the activity change, negative = inhibition was -5.48% [at 38 µM] in test [1] and -9.4% [at 38 µM] in [3]. Further, the Potency result in [2], in [7], in [17] and in [10] was “inactive” in each case. Also, the activity, negative = inhibition in test [4] was 4.82% [at 38 µM]. Further, the Potency in [5] and in test [6] was over 46 µM throughout. In addition, the call in test [8], in test [9], in test [18], in [11], in test [12] and in [13] was inactive. In addition, the call in [14], in test [15] and in test [16] was inactive.
Regarding `CC(=O)[C@@H]1CC[C@H]2[C@H]3CC[C@H]4C[C@@H](O)CC[C@]4(C)[C@@H]3CC[C@]12C`, the values for the activity change, negative = inhibition in test [1] and in test [3] were 11.2% [at 38 µM] and -10.3% [at 38 µM], respectively. For the same molecule, the Potency is 10 µM (active) in test [2], over 46 µM in [5] and over 46 µM in [6]. The activity, negative = inhibition in [4] is -25.9% [at 38 µM]. Moreover, the Potency entry in test [7], in test [17] and in [10] was “inactive” in each case. Moreover, the molecule was classed as inactive in test [8], in test [9], in [11], in test [12], in [13] and in test [14]. Besides, the outcome in [15] and in test [16] was inactive.
Turning to `COc1cc2c(cc1OC)[C@]13CC[N@+]4(C)CC5=CCO[C@H]6CC(=O)N2[C@@H]1[C@@H]6[C@@H]5C[C@]34O`, the activity change, negative = inhibition was -12.3% in test [1], -11.4% [at 2.29 µM] in test [2], 4.86% in test [3] and 1.38% [at 11.4 µM] in test [7]. In [4], the activity, negative = inhibition is -5.46%. For the same molecule, the Potency in test [5] is over 46 µM; in test [6], over 9.22 µM. Moreover, in test [8], the result was inactive. Besides, in test [17], the activity change, positive = activation is -28.5% [at 11.4 µM].
As to `N[C@H](Cn1oc(=O)[nH]c1=O)C(=O)O`, the values for the activity change, negative = inhibition in test [1] and in [3] were 0.495% [at 38 µM] and -2.78% [at 38 µM], respectively. Also, the Potency entry in test [2], in test [7] and in test [19] was “inactive” throughout. The activity, negative = inhibition in test [4] is 6.66% [at 38 µM]. Moreover, the Potency in test [5] and in [6] was over 46 µM each time. Besides, in test [8], the molecule was called inactive.
